From PubChem BioAssay AID2284381 (EPA ToxCast)
Records with an inconclusive call do not appear. Active and inactive are the calls of the source. How the source made its calls: active means hit-call score of the fitted dose curve at least 0.9, where 1 is the maximum; inconclusive means response in the unintended direction; inactive means score below 0.9.

System: Japanese medaka Retinoid X Receptor beta (RXRb), gene 100125505
Assay: ATG_jmRXRb_EcoTox2: Attagene TRANS-FACTORIAL EcoTox-2 HepG2 Assay for Japanese medaka Retinoid X Receptor beta (RXRb)
Experimental: ATG_EcoTox2 is a cell-based, multiplexed assay created by modifying the existing Attagene TRANS-FACTORIAL system to include a panel of nuclear receptors from some or all the following species: human (Homo sapiens), african clawed frog (Xenopus laevis), rainbow trout (Oncorhynchus mykiss), japanese medaka (Oryzias latipes), and zebrafish (Danio rerio). The ECOTOX2-FACTORIAL format uses HepG2, a human liver cell line, with measurements taken at 24 hours after chemical dosing in a 24-well plate. ATG_jmRXRb_EcoTox2 is one of 29 assay components calculated in the ATG_EcoTox2 assay. It is designed to make measurements of mRNA induction, a form of inducible reporter, as detected with fluorescence intensity signals by Reverse transcription polymerase chain reaction (RT-PCR) and Capillary electrophoresis technology.The assay endpoint ATG_jmRXRb_EcoTox2 was analyzed in the positive analysis fitting direction relative to DMSO as the negative control and baseline of activity. Using a type of inducible reporter, measures of mRNA for gain-of-signal activity can be used to understand the reporter gene at the transcription factor-level as they relate to the gene RXRb. Furthermore, this assay endpoint can be referred to as a primary readout, because this assay has produced multiple assay endpoints where this one serves a reporter gene function. […]
Human liver HepG2 cells are transiently transfected with multiple reporter transcription units (MRTUs) in 6-well plates using FuGene 6 reagent (Roche; 3 ml FuGene/1 mg DNA). […] A major difference between the CIS and TRANS system is that in CIS activities of endogenous TFs are measured, whereas the TRANS assay evaluates changes in activities of exogenous, chimeric NR-Gal4 proteins. […] The fragments were purified using Qiaquick PCR columns (Qiagen), analyzed on an ABI 3130xL genetic analyzer (Applied Biosystems) with peak positions identified by using a set of X-rhodamine (ROX)-labeled MapMarker1000 molecular weight standards (BioVentures). […]

Compound | AC50
CCCCOCN(C(=O)CCl)c1c(CC)cccc1CC | 50 µM (active)
O=C(O)C(F)(F)C(F)(F)C(F)(F)C(F)(F)C(F)(F)C(F)(F)C(F)(F)F | 31.4 µM (active)
[Cl][Sn]([c]1ccccc1)([c]1ccccc1)[c]1ccccc1 | 0.171 µM (active)
